Consider five molecules from PubChem BioAssay.

Assay [1] is described as follows: compounds binding Alexa647 anti-His antibody – biochemical, small-molecule microarray, 635 nm fluorescence, artefact control for SMM control protein annotation, primary screen (AID 1128).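 Note: score merges feature fluorescence with signal-to-noise for each printed compound spot.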 The settings on record: higher = more signal.
In assay [2] the test system is Human papillomavirus type 1a E7 protein (residues 1-88). Kind of assay: HPV1a E7 small-molecule binders, primary screen, biochemical, small-molecule microarray, residues 1-88, 635 nm (AID 1129). The settings on record: small-molecule microarray binding, fluorescence 635 nm; higher = more signal.
For assay [3], the target named is Focal adhesion kinase 1 (Homo sapiens) (UniProt Q05397). As to the kind of experiment: PTK2 protein binding on printed compound slides – biochemical, small-molecule microarray, 635/667 nm fluorescence, BSA, DTT, primary screen (AID 1130).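 Note: composite of spot emission at 667 nm and signal to noise over triplicate slides.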 The settings on record: 635 nm fluorescence, higher = more signal.
The subject of assay [4] is Fibrinogen (Alexa647-labelled). As to the kind of experiment: Alexa647-fibrinogen binding to printed small molecules – biochemical, small-molecule microarray, 635/667 nm fluorescence, artefact control for SMM control-protein annotation, profiling panel (AID 1131).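 Note: z-score merges 667 nm fluorescence with per-spot signal-to-noise over triplicate slides.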 The settings on record: fibrinogen-A647 binding fluorescence, higher = more signal.
In assay [5] the target is Follistatin (Homo sapiens) (UniProt P19883). As to the kind of experiment: FST protein binding to printed compounds – biochemical, small-molecule microarray, 635/667 nm fluorescence, primary screen (AID 1132). The settings on record: 635 nm fluorescence, higher = more signal.
The target in assay [6] is Fibroblast growth factor 2 (Homo sapiens) (UniProt P09038). Kind of assay: basic fibroblast growth factor binding to printed compounds – biochemical, small-molecule microarray, 635/667 nm fluorescence, primary screen (AID 1133). The settings on record: FGF2, fluorescence 635/667, higher = more signal.
The nature of assay [7]: JC-1 mitochondrial potential readout, lung cancer cells – cell-based, A549, JC-1 fluorescence, basal, 24 h, 100 nL, profiling panel (AID 1138).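 Note: A549 lung adenocarcinoma cells under basal conditions with no added stimulus; test concentration not given here.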 The settings on record: higher = more signal.
A further assay concerns Lefty1. As to the kind of experiment: Lefty1 protein binding to printed compounds – biochemical, small-molecule microarray, 635/667 nm fluorescence, primary screen (AID 1139). The settings on record: fluorescence 635/667, higher = more signal.
The test system of assay [8] is wheat germ agglutinin (Triticum aestivum), Alexa647-labelled. Kind of assay: Alexa647-WGA lectin binding to printed small molecules – biochemical, small-molecule microarray, 635/667 nm fluorescence, artefact control for SMM control-protein annotation, profiling panel (AID 1140).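 Note: score merges 667 nm feature emission with signal to noise over triplicate slides.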 The settings on record: WGA-A647 binding, 635 nm fluorescence, higher = more signal.
The target of assay [9] is Luciferin 4-monooxygenase (Photinus pyralis) (UniProt P08659). As to the kind of experiment: inhibition of purified Photinus pyralis luciferase – biochemical, luminescence, purified enzyme, 2006 set, primary screen (AID 1141).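 Note: cell-free assay with purified firefly luciferase at 100 ng per well in PBS; test concentration not given here.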 The settings on record: purified firefly luciferase, SteadyGlo luminescence, 30 min; higher = more signal, called active from +8 up or from −8 down.

Assay [10] concerns Wnt5a (protein binding on small-molecule microarray). As to the kind of experiment: small molecules binding Wnt5a protein – biophysical, small-molecule microarray, 635/667 nm fluorescence, primary screen (AID 1142).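 Note: fluorescence read at 667 nm with signal to noise per printed feature.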 The settings on record: 635 nm fluorescence, higher = more signal.
The nature of assay [11]: ATP-based viability of Huh7 replicon cells – cell-based, CellTiter-Glo luminescence, basal, 48 h, cytotoxicity control for HCV replication inhibitor project, primary screen (AID 1143).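 Note: Huh7 hepatoma cells carrying a hepatitis C replication reporter with no stimulus; test concentration not given here.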 The settings on record: higher = more signal, called active from +8 up or from −8 down.
The nature of assay [12]: Pseudomonas biofilm growth suppression – PAO1 strain, BacTiter-Glo luminescence, LB-PBS, primary screen (AID 1144). The settings on record: P. aeruginosa PAO1 biofilm, 12 h, higher = more signal.
Assay [13] can be described thus: basal CRE-LacZ reporter activity in PC12 – cell-based, unstimulated, primary screen (AID 1145). The settings on record: no forskolin, luminescence, 4.5 h, higher = more signal, called active from +8 up or from −8 down.
Assay [14] can be described thus: forskolin-driven CRE-LacZ activity in PC12 – cell-based, CRE-LacZ reporter, forskolin-stimulated, primary screen (AID 1146).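 Note: PC12 cells with 6xCRE LacZ reporter stimulated by forskolin 10 µM; beta-galactosidase reporter signal reflecting CREB driven transcription.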 The settings on record: luminescence, 4.5 h, higher = more signal, called active from +8 up or from −8 down.
Assay [15] concerns the target Streptavidin (Streptomyces avidinii) (UniProt P22629). Kind of assay: compounds binding control protein streptavidin – biophysical, small-molecule microarray, 635/667 nm fluorescence, artefact control for SMM compound annotation, primary screen (AID 1147).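 Note: signal reflects streptavidin binding to arrayed compounds as a control protein.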 The settings on record: higher = more signal.
Assay [16] in a line: probe aInhba binding on compound microarray – biochemical, small-molecule microarray, 635/667 nm fluorescence, primary screen (AID 1148).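 Note: score merges 667nm spot fluorescence with signal-to-noise for antibody binding to printed compounds.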 The settings on record: higher = more signal.
Assay [17] concerns the target Torsin-1A (Homo sapiens) (UniProt O14656). As to the kind of experiment: TOR1A wild-type binding on microarray – cell lysate, small-molecule microarray, lysate, 635/667 nm, primary screen (AID 1149). The settings on record: COS7 hTOR1A-WT lysate, 635 nm fluorescence, higher = more signal.
Assay [18] has the same target. As to the kind of experiment: torsin A mutant lysate binding on microarrays – cell lysate, small-molecule microarray, COS7 lysate, 635/667 nm fluorescence, primary screen (AID 1150).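 Note: score pools 667 nm emission and signal to noise measuring lysate protein binding.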 The settings on record: COS7 hTOR1A mutant lysate, 635 nm fluorescence, higher = more signal.
The subject of assay [19] is Sonic hedgehog protein (Shh). Kind of assay: Sonic hedgehog microarray binding compounds – biochemical, small-molecule microarray, 635/667 nm fluorescence, primary screen (AID 1151).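 Note: Shh protein binding to compounds spotted on small-molecule microarray slides; score combines spot fluorescence intensity with signal-to-noise across triplicate slides.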 The settings on record: 635 nm fluorescence, higher = more signal.

Structures are written as SMILES. Calls of active or inactive are those of the source. Unless noted, the rule behind the calls is not given here.

Luciferin 4-monooxygenase (Photinus pyralis), sequence (P08659 whole entry, looked up): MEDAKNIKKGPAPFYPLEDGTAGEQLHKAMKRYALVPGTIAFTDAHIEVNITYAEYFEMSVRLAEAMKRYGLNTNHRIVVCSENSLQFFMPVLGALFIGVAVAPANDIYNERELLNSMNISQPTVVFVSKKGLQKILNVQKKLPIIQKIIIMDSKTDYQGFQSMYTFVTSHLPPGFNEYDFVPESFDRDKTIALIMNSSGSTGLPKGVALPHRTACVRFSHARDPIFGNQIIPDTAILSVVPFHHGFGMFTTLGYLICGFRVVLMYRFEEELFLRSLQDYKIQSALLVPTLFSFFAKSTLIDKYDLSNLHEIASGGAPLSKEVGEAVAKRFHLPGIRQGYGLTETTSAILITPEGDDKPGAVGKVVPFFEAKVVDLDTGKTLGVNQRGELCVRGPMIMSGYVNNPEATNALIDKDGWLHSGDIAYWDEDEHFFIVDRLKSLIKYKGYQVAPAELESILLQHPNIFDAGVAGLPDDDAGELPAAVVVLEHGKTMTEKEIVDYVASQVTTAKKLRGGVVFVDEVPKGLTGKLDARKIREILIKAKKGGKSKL
Fibroblast growth factor 2 (Homo sapiens), sequence (P09038 whole entry, looked up): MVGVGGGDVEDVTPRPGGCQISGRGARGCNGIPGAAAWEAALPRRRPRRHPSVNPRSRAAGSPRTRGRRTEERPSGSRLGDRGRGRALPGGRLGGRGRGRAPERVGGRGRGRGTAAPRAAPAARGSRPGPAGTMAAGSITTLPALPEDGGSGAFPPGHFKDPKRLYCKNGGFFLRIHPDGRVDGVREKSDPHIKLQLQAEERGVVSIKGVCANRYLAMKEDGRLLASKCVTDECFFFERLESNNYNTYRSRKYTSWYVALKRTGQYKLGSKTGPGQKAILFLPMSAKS
Streptavidin (Streptomyces avidinii), sequence (P22629 whole entry, looked up): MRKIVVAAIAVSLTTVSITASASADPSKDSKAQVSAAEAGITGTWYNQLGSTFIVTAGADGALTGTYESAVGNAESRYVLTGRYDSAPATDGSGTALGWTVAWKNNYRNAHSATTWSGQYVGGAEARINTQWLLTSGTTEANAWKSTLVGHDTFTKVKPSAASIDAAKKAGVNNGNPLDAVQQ
Focal adhesion kinase 1 (Homo sapiens), sequence (Q05397 whole entry, looked up): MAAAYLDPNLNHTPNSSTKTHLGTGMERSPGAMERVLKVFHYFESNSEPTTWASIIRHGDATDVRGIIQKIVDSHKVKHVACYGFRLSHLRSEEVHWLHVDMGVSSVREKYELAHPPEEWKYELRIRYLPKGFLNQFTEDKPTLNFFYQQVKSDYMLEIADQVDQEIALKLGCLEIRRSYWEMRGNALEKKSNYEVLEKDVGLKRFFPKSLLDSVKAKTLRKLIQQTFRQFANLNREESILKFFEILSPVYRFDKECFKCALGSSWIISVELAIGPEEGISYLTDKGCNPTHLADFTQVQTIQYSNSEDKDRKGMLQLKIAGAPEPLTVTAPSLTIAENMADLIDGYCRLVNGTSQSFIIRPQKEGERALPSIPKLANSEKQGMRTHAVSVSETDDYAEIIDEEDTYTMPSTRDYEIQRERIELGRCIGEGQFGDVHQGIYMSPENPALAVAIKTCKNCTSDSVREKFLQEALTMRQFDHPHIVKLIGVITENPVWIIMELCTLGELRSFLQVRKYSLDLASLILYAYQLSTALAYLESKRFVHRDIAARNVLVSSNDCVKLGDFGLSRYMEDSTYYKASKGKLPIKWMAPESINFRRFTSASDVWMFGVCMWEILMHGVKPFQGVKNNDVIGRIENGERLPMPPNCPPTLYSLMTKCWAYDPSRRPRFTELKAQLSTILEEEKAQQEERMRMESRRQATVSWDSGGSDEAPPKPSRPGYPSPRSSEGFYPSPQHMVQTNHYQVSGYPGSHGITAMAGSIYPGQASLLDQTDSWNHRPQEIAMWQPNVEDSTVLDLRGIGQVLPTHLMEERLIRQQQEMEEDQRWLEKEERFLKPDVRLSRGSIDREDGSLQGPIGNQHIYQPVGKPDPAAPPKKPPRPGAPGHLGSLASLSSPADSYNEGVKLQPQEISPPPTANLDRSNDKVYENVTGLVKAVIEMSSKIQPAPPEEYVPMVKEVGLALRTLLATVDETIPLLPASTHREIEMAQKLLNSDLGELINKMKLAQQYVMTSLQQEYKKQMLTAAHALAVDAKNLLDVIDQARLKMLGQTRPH
Follistatin (Homo sapiens), sequence (P19883 whole entry, looked up): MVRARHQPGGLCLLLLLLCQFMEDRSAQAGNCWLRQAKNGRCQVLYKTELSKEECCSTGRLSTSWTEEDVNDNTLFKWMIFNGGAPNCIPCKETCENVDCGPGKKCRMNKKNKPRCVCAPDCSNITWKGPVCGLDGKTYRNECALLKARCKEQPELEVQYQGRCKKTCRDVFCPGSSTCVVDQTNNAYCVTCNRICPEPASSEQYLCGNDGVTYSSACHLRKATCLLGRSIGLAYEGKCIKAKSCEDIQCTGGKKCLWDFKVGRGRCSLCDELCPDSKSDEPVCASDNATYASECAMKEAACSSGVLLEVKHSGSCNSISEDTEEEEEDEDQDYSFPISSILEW
Torsin-1A (Homo sapiens), sequence (O14656 whole entry, looked up): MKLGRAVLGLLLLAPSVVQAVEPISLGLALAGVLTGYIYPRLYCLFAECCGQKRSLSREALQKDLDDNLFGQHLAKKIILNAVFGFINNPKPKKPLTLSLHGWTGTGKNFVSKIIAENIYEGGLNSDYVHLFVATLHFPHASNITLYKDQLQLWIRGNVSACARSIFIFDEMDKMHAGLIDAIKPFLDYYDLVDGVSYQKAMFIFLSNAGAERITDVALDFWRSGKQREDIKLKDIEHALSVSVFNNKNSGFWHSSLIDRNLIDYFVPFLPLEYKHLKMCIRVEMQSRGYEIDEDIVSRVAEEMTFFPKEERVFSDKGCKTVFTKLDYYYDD

For the molecule `COC(=O)C(CC#Cc1ccc2c(c1)[C@]1(C(=O)N2)[C@H](c2ccc(OCCO)cc2)N2[C@H](c3ccccc3)[C@H](c3ccccc3)OC(=O)[C@H]2[C@@H]1C(=O)N1CCc2cc(OC)c(OC)cc2C1)C(=O)OC`, the composite z-score in assay [1] was found to be 0.857; in [2], 1.2; in assay [3], 0.343; in assay [4], 1; in assay [5] it was 1.41; in assay [6], 1.57. Also, the composite z-score in the assay on Lefty1 amounted to 1.36; in assay [8], 0.423; in assay [10] it was 0.714; in [15], 1.52; in assay [16] it was 0.542; with Torsin-1A (Homo sapiens) [17], 0.668. For the same molecule, the composite z-score was found to be 0.623 with Torsin-1A (Homo sapiens) [18] and 1.91 in assay [19]. In addition, the z-score in [7] is -1.26; in [9], -0.465 (inactive); in assay [11], -0.6 (inactive); in [12], 0.188 (inactive); in assay [13] it was -0.0688 (inactive); in assay [14] it was 2.19 (inactive).
Take `CC(C)C(=C=CC[C@@H](O)c1ccc(OCCO)cc1)C[C@@H](O)c1ccccn1`: the composite z-score is -0.449 in [1]; -0.251 in assay [2]; -0.542 in [3]; 0.819 in [4]; 1.58 in assay [5]; 1.78 in assay [6]. The composite z-score is 1.51 in the assay with Lefty1; -0.187 in [8]; 0.207 in assay [10]; 0.0453 in [15]; -0.231 in assay [16]; 0.75 in the assay with Torsin-1A (Homo sapiens) [17]. For the same molecule, the composite z-score with Torsin-1A (Homo sapiens) [18] was 0.205; in assay [19] it was 2.26. Moreover, the z-score in assay [7] is -0.306; in assay [9], -0.069 (inactive); in [11], -0.661 (inactive); in [12], 0.205 (inactive); in [13], 0.145 (inactive); in [14] it was 1.4 (inactive).
On to `O=C(CS)NCCCCCCNC(=O)[C@@H]1C[C@@H]2C(=O)N[C@@H](Cc3ccccc3)C(=O)N2[C@@H]1c1cccc(OCCO)c1`, for which the composite z-score amounted to 3.09 in assay [1]; 1.23 in assay [2]; 0.385 in assay [3]; 0.54 in [4]; 1.33 in [5]; 1.76 in [6]. The composite z-score was 0.823 in the assay with Lefty1; 0.1 in assay [8]; 0.879 in assay [10]; 0.253 in assay [15]; -0.163 in assay [16]; 1.1 in the assay with Torsin-1A (Homo sapiens) [17]. Moreover, the composite z-score in the assay with Torsin-1A (Homo sapiens) [18] stood at 1.48; in assay [19] it was 1.49. The z-score was -0.714 in [7]; -1.09 (inactive) in assay [9]; 0.0037 (inactive) in [11]; -0.614 (inactive) in assay [12]; -0.134 (inactive) in assay [13]; -0.112 (inactive) in [14].
Turning to `COc1cccc(-c2cccc(=O)o2)c1`, the composite z-score in assay [1] was 0.0707; in [2], -0.0477; in assay [3], -0.0753; in assay [4], -0.51; in [5] it was 0.302; in [6], 0.0278. Besides, the composite z-score in the assay on Lefty1 is -0.198; in [8], 0.143; in [10], 0.595; in assay [15], 0.438; in assay [16] it was 0.177; with Torsin-1A (Homo sapiens) [17], 0.0114. Also, the composite z-score is 0.698 with Torsin-1A (Homo sapiens) [18] and -0.207 in [19]. The z-score is -0.376 in assay [7]; -0.0346 (inactive) in assay [9]; 0.064 (inactive) in assay [11]; 0.77 (inactive) in [12]; -0.228 (inactive) in [13]; -0.977 (inactive) in assay [14].
For the molecule `COCCOC(=O)N1C(=O)[C@@]2(c3cc(C#CCC(C(=O)OC)C(=O)OC)ccc31)[C@H](c1ccccc1OCCO)N1[C@H](c3ccccc3)[C@H](c3ccccc3)OC(=O)[C@H]1[C@@H]2C(=O)NC[C@H](O)c1ccccc1`, the composite z-score in assay [1] was 1.33; in [2], 1.15; in assay [3], 0.9; in assay [4], 0.749; in assay [5], 1.37; in assay [6] it was 1.83. The composite z-score is 1.41 in the assay on Lefty1; 0.339 in assay [8]; 0.851 in assay [10]; 0.0919 in assay [15]; 0.158 in assay [16]; 0.555 with Torsin-1A (Homo sapiens) [17]. Also, the composite z-score with Torsin-1A (Homo sapiens) [18] turned out to be 0.389; in [19], 1.98. Further, the z-score in assay [7] was -0.671; in assay [9], -0.182 (inactive); in assay [11], -4.23 (inactive); in assay [12], 0.166 (inactive); in [13], -0.195 (inactive); in [14] it was 2.22 (inactive).
